Among all 13,000 compounds or so, about 3,200 (25%) showed an effect of 50% or more. The list shows a part of the results.
Tested on: P. falciparum stage V gametocytes
Set-up: BacTiter-Glo ATP luminescence viability of purified stage V gametocytes in 384-well plates, per cent inhibition versus DMSO
Conditions: 48 h, 5 µM; inhibitor

| SMILES | % Inhibition [%] |
| --- | --- |
| O=C(/C=C/c1ccc(Cl)c(Cl)c1)NCCCCN1CCCN(C(=O)Nc2ccc(Cl)c(Cl)c2)CC1 [TCMDC-135932] | 87.86 |
| Clc1cnc2ccc3c(c2c1CCN1CCC(NCc2cc4c(cn2)OCCO4)CC1)OCCO3 [TCMDC-134566] | 24.75 |
| O=C(Nc1ccc(-c2cccc(-c3nc4ccc(C(F)(F)F)cc4[nH]3)c2)cc1)c1ccoc1 [TCMDC-136845] | 54.13 |
| O=C(Cc1c[nH]cn1)Nc1cccc(-c2ccc(-c3nc4cc(F)ccc4[nH]3)s2)c1 [TCMDC-136953] | 5.637 |
| Cc1cccc2[nH]c(-c3ccc(-c4ccc(NC(=O)Nc5ccc(Cl)cc5)cc4)cc3)nc12 [TCMDC-133184] | -26.89 |
| COc1ccc(Cc2c(N)nc3nc(N)nc(N)c3c2C)cc1 [TCMDC-138061] | 18.63 |
| O=C(/C=C/c1ccc(Cl)c(Cl)c1)N1CCC(CN2CCC(c3c(-c4ccccc4)[nH]c4ccccc34)CC2)CC1 [TCMDC-140653] | 54.21 |
| Cc1ccc(NC(=O)c2ccc(CN3CCCN(Cc4cccc(C#N)c4)CC3)cc2)cc1F [TCMDC-136394] | -18.71 |
| CC(CO)(CO)NCc1cc2c3ccccc3c(CNC(C)(CO)CO)cc2c2ccccc12 [TCMDC-137752] | 88.47 |
| N#Cc1ccc2[nH]cc(CN3CCC4(CC3)CN(CCNCc3ccccc3)C(=O)CO4)c2c1 [TCMDC-136734] | -19.1 |
| O=c1cc(NCCCNCc2ccc(Cl)c(Cl)c2)[nH]c2cc(Cl)ccc12 [TCMDC-139401] | 50.55 |
| COc1ccc(S(=O)(=O)Nc2cc(Br)cc3c2OCCC3)cc1N1CCN(C(=O)C(Cl)(Cl)Cl)CC1 [TCMDC-139661] | -19.32 |
| CN(CC1CCC(NC(=O)/C=C/c2ccc(Cl)c(Cl)c2)CC1)C1CCC(c2c[nH]c3ccccc23)CC1 (stereo not drawn) [TCMDC-140213] | -15.26 |
| O=C(/C=C/c1ccc(Cl)c(Cl)c1)NCCCCCCN1CCN(C(=O)Nc2ccc(Cl)c(Cl)c2)CC1 [TCMDC-135835] | 30.42 |
| CCOC(=O)c1ccc(NC(=O)Nc2cccc(-c3cccc(-c4nc5c(C)cccc5[nH]4)c3)c2)cc1 [TCMDC-133264] | -4.791 |
| COc1cccc(CNC(=O)NC2CCN(c3ccnc(Nc4ccc(F)cc4)n3)C2)c1 (centres unmarked) [TCMDC-133604] | -32.96 |
| COc1ccc(Cn2c(=O)[nH]c3cc(C(=O)NC4CCN(Cc5ccccc5)CC4)ccc3c2=O)cc1 [TCMDC-123588] | -15.29 |
| CNC(=O)c1cnc(Nc2ccc(N3CCN(C)CC3)cc2)nc1Nc1ccccc1OC [TCMDC-141382] | -26.7 |
| O=c1cc(NC[C@@H]2CCC[C@@H]2NCc2ccc(Cl)c(Cl)c2)[nH]c2ccccc12 [TCMDC-139627] | -25.41 |
| COc1ccc(Nc2ncc3c(-c4cccc(NC(=O)Cc5ccc(O)cc5)c4)c[nH]c3n2)cc1OC [TCMDC-135248] | -43.02 |
| O=C(NC1CCN(CCc2c[nH]c3ccc(F)cc23)CC1)c1ncc(-c2ccccc2)[nH]1 [TCMDC-131972] | 5.191 |
| Nc1ccc(-c2ccc(NC(=O)Nc3ccccc3)cc2)cn1 [TCMDC-133409] | 8.914 |
| O=S(=O)(NC1CCN(c2ccnc3cc(Cl)ccc23)C1)c1cccc(F)c1 (centres unmarked) [TCMDC-133657] | -15.22 |
| Cc1ccc(NC(=O)c2ccc3ncccc3c2)cc1OC1CCN(Cc2ccc(F)cc2)C1 (centres unmarked) [TCMDC-133759] | -2.086 |

| SMILES | % Inhibition [%] |
| --- | --- |
| CC(C)c1ccc(O)cc1Nc1ccnc2ccc(C(F)(F)F)cc12 [TCMDC-138278] | -32.37 |
| COc1cccc(C2CCN(CCN3CCC(NC(=O)c4ccc(-c5ccc(C(F)(F)F)cc5)cc4)CC3)CC2)c1 [TCMDC-138819] | 18.98 |
| COc1ccc(NC(=O)[C@H](CC(C)C)Nc2cc(C)nc(NCCc3ccccc3OC)n2)cc1 [TCMDC-134805] | -9.787 |
| O=C(Nc1ccc(-c2cccc(CN3CCC(O)CC3)c2)cc1)c1cccc(Cl)c1 [TCMDC-132665] | -3.105 |
| CCCNC(=O)Nc1cc2cc(-c3ccc(CN4CCCC4)cc3)ccc2n2c(C)nnc12 [TCMDC-136718] | 108.6 |
| c1cc(CN2CCN(CCN3CCOCC3)CC2)cc(-c2ccc(-c3nc4ccccc4[nH]3)cc2)c1 [TCMDC-133939] | -22.81 |
| NC(N)=NN=Cc1c2ccc(Cl)cc2c(Cl)c2ccc(Cl)cc12 [TCMDC-137884] | 111.2 |
| CN1CCC(N2CCC(Oc3cccc(C(=O)NCCCC4CCCC4)c3)CC2)CC1 [TCMDC-124677] | 58.06 |
| CC(C)(C)c1ccc(NC(=O)c2ccc(CN3CCCN(Cc4cccc(C#N)c4)CC3)cc2)cc1 [TCMDC-136430] | 8.252 |
| COC(=O)c1ccc2[nH]cc(C3CCN(CCC4CCN(C(=O)/C=C/c5ccc(Cl)c(Cl)c5)CC4)CC3)c2c1 [TCMDC-139787] | 19.69 |
| Cc1nc2ccc3ccc(CNc4ccc(C#N)cc4)cc3c2c(=O)[nH]1 [TCMDC-137846] | -36.65 |
| C[C@H](Cc1ccc(OCCNC[C@H](O)c2cccc(Cl)c2)cc1)NC[C@H](O)c1ccc(Cl)c(Cl)c1 [TCMDC-131547] | 69.99 |
| Cc1cc(N[C@@H](Cc2ccccc2)C(=O)Nc2ccccc2)nc(Nc2ccccc2)n1 [TCMDC-134736] | -2.834 |
| N#Cc1ccc(OCCN(Cc2ccccc2C(F)(F)F)c2ccc(C#N)c(C(F)(F)F)c2)cc1 [TCMDC-132799] | 28.83 |
| COc1ccc2nc(C)cc(Nc3ccc(Oc4ccc(Br)c5ccccc45)c(Cl)c3)c2c1 [TCMDC-124238] | 12.09 |
| CC(C)N1CCC(N(Cc2ccc(-c3ccc(C(F)(F)F)cc3)cc2)C(=O)Cn2c(CCc3cccc(F)c3F)nc(=O)c3cccnc32)CC1 [TCMDC-136049] | 118.8 |
| CCOc1ccccc1CCNCC1CCN(CC2CCCCC2)CC1 [TCMDC-141347] | 95.36 |
| CC(C)CN1CCN(c2nc(C#N)c3c(c2C(=S)NC2CCCCC2)CC(C)(C)OC3)CC1 [TCMDC-124173] | 83.9 |
| N#Cc1ccccc1S(=O)(=O)N1CCCC(CNC(=O)[C@H](CC2CCCCC2)NC(=O)c2cc3ccccc3s2)C1 (stereo partly drawn) [TCMDC-136558] | -3.694 |
| COc1cc2nccc(Nc3cccc(Oc4ccccc4)c3)c2cc1OC.Cl [TCMDC-137216] | 29.43 |
| Cc1ccc2[nH]cc(/C=C/C(=O)NC3CCC(CCN4CCc5ccc(C#N)cc5CC4)CC3)c2c1 (centres unmarked) [TCMDC-139682] | 84.8 |
| O=C(Nc1ccc2c(c1)CCC2)c1ccc(N2CCN(c3ccncc3)CC2)cn1 [TCMDC-135155] | 0.5792 |
| COc1cccc(CCc2nc3c(N4CCC(Cc5ccccc5)CC4)cccc3n2CC2CNCCO2)c1 (stereo not drawn) [TCMDC-133535] | 83.91 |
| CN(Cc1ccc(C#N)cc1)C1CCN(c2cc(NC(=O)c3cccc(F)c3)ccn2)CC1 [TCMDC-134976] | -19.78 |

| SMILES | % Inhibition [%] |
| --- | --- |
| Brc1ccc(Nc2ccnc3cc(-c4nccs4)ccc23)cc1Oc1ccnc2cc(-c3nccs3)ccc12 [TCMDC-138299] | 0.7997 |
| COc1ccc(CCNCC(O)c2cccc(Br)c2)c(Cl)c1OC (stereo not drawn) [TCMDC-125478] | 12.88 |
| COc1ccc2nccc(NC(=O)N3CCC(NCCOc4cc(F)cc(F)c4)CC3)c2n1 [TCMDC-140666] | 29.69 |
| CC1CN(c2ccc3[nH]cc(Sc4ccc(-c5cccs5)cc4)c3c2)CC(C)N1 (centres unmarked) [TCMDC-136644] | -55.49 |
| CCN1CCCC(CNC(=O)/C(=C/C=C/c2cc3cc(Cl)c(Cl)cc3[nH]2)OC)C1 (centres unmarked) [TCMDC-139380] | -27.83 |
| Cc1cccc2nc(-c3cccc(-c4ccc(CNCc5cnn(-c6ccccc6)n5)cc4)c3)[nH]c12.O=C(O)C(F)(F)F [TCMDC-132965] | -15.5 |
| CC(C)(C)C1CC(=O)CC2C(=O)N(C3CCCCC3)C(=O)C21 (centres unmarked) [TCMDC-139129] | -1.455 |
| O=C(Nc1ccc2c(c1)CCNCC2)Nc1ccc2ccccc2c1 [TCMDC-133733] | -8.361 |
| CCCCCCCN1CC[C@@H](CCCc2ccnc3ccc(OCCC4CCNCC4)cc23)[C@@H](CC)C1 [TCMDC-139819] | 116.4 |
| COc1ccc2nccc([C@@H](O)CN3CCC(NCc4nc5c([N+](=O)[O-])cccc5[nH]4)CC3)c2c1 [TCMDC-140982] | -2.529 |
| CC1CCN(C(=O)CSc2nc(-c3ccc(C(C)C)cc3)no2)CC1 [TCMDC-124746] | 17.92 |
| COc1ccc(NC(=O)Nc2ccc(-c3ccncc3)c(Cl)c2)cc1N1CCN(C)CC1 [TCMDC-139134] | -28.75 |
| Cc1cccc(CN2CCN(c3ncc(C(=O)NC4CC4)cc3Cl)CC2)c1 [TCMDC-134604] | 4.534 |
| CCNc1cc(C(=O)N[C@@H](Cc2ccccc2)[C@H](O)CNC(C)(C)CCCC(C)C)cc(N2CCCCS2(=O)=O)c1 [TCMDC-135211] | 24.29 |
| CCCCc1cc(Cc2cnc(N)nc2N)cc(OC)c1OC [TCMDC-137876] | -18.26 |
| COc1nc2c(CCN3CC[C@H](NCc4ccc5c(c4)NC(=O)CO5)[C@H](O)C3)c(Cl)cnc2cc1F [TCMDC-135805] | -8.55 |
| Cc1cccc2nc(-c3cccc(-c4cccc(CN5CCN(c6ccc(C#N)cn6)CC5)c4)c3)[nH]c12.O=C(O)C(F)(F)F [TCMDC-133118] | 18.89 |
| Cn1cncc1C(=O)NC1CCN(c2ccnc(Nc3ccc(F)cc3)n2)C1 (stereo not drawn) [TCMDC-133600] | -9.129 |
| Cc1cc(NC(=O)Nc2ccc(C(C)C)cc2)c2ccccc2n1 [TCMDC-139826] | 6.688 |
| O=C(Nc1ccc(Cn2nc(Cl)c(N3CCCNCC3)cc2=O)cc1)Nc1ccc(-c2ccccc2)cc1 [TCMDC-141696] | -10.1 |
| C(=N\Nc1nccc2sc(-c3cccnc3)cc12)/c1ccncc1 [TCMDC-135305] | -45.13 |
| Cc1ccc2nc(C)cc(N/N=C/c3ccc([N+](=O)[O-])o3)c2c1 [TCMDC-142035] | 56.06 |
| COc1ccc(CC(=O)NC(CCN2CCC3(CC2)CN(S(C)(=O)=O)c2ccccc23)c2ccc(Cl)c(Cl)c2)cc1OC (stereo not drawn) [TCMDC-141764] | 25.44 |

Source: PMC4552634, “A New Set of Chemical Starting Points with Plasmodium falciparum Transmission-Blocking Potential for Antimalarial Drug Discovery” (PLoS ONE, 2015)
